Results: the supplement of paper PMC10338343
± gives the standard deviation. Whole data set: some 6,200 sequences, median “pre-steady-state target cleavage rate” near 0.29, cut for the highest 2% near 2. This excerpt belongs to a sample that is enriched for the highest values.

These sequences were tested on MIWI (PIWIL1) piRISC loaded with piRNA #1 (30 nt) (assay: pre-steady-state target cleavage rate (min^-1); MIWI and MILI are mouse PIWI proteins and EfPiwi is from a freshwater sponge; tags in brackets are library labels; higher = faster piRNA-guided slicing of the target). Settings: guide: piRNA #1 5'p-UGAGGUAGUAGGUUGUAUAGUAUCCAGAGG; auxiliary factor: 500 nM mouse GTSF1.
Protocol: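 Cleave-'n-Seq: a library of target RNAs (target site embedded in constant flanks, ACAGCATTCCGCGTTAGTGATATCCG... 5' flank; DNA-blocked outside the site) at 0.1 nM was incubated with 1 nM active mouse MILI or MIWI piRISC (synthetic 5'-monophosphorylated piRNA guide) with or without 500 nM mouse GTSF1 at 33 °C for 1 min to 16 h. Uncleaved targets were sequenced and normalised to non-target controls, and the pooled three trials were fitted to a burst-and-steady-state model to give the pre-steady-state cleavage rate (min^-1; k3 is constrained to at most 1e-4). Sequence is the target site only; target names encode pairing extent (gX:gY) and contiguous / 1-mismatch / 2-mismatch / bulge geometry. Fits with R² ≤ 0 are excluded.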

| Sequence | pre-steady-state target cleavage rate |
| --- | --- |
| GGUCUGGAUACUAUAUAACCUACUACCUCA | 1.86 ± 0.1 |
| GGAGACCUAACUUAUACAACCUACUACCUCA | 0.23 ± 0.041 |
| CCUCUGCAUACAAUACAACCUACUACCUCA | 2.02 ± 0.12 |
| GGAGUGGAUACUAUACAACGUACUAGCUCA | 0.0857 ± 0.017 |
| CCUUGGAUACUAUACAACCUACUACCUCA | 2.26 ± 0.14 |
| GGUCUAGAUACUAUACAACCUACUACCUCA | 1.81 ± 0.11 |
| CCUCUGGCAUACUAUACAACCUACUACCUCA | 2.31 ± 0.12 |
| CCACAGGAUACUAUACAACCUACUACCUCA | 1.87 ± 0.13 |
| GGAGACCAUACUAAACAACCUACUACCUGA | 0.604 ± 0.08 |
| GCUCAGGAUACUAUACAACCUACAACCUCA | 0.866 ± 0.076 |
| CCUCUGGAAACUAUUCAACCUACUACCUCA | 2.02 ± 0.13 |
| GCUCUGGAUACUAUACAACCUACUACCUCA [g2:g29:cont:t1A] | 1.89 ± 0.1 |
| GCUCUGAAUACUAUACAACCUACUACCUCA | 1.89 ± 0.12 |
| GGACUGGUUACUAUACAACCUACUACCUCA | 1.65 ± 0.13 |
| CCUCUGGAUACUAUCCAACCUACUACCUCA | 2.1 ± 0.14 |
| GGAGACCAAACUAUACAUCCUACUACCUCA | 0.513 ± 0.06 |
| GCUCUGGAUACUAAACAACCUACAACCUCA | 1.23 ± 0.089 |
| CCUCGGAUACUAUACAACCUACUACCUCA | 1.96 ± 0.13 |
| GGAGACCUAUCUAUACAACCUACUCACCUCA | 0.537 ± 0.059 |
| GGAGACCUAAAUAUACAACCUACUACCUCA | 0.106 ± 0.021 |
| CCUCUAGAUACUAUACAACCUACUACCUCA | 2.2 ± 0.13 |
| GCUCUUGAUACUAUACAACCUACUACCUCA | 2.03 ± 0.11 |
| GGAGACCUAACUAUACUAGCUACUACCUCA | 0.0132 ± 0.006 |
| GCUCUGGAUACUAUACAACCUACAUACCUCA | 1.87 ± 0.16 |
| CCUCAGGAUACUAUUCAACCUACUACCUCA | 2.22 ± 0.14 |

| Sequence | pre-steady-state target cleavage rate |
| --- | --- |
| GGACUGGAUACUAUACAACCUACGUACCUCA | 0.656 ± 0.089 |
| GGAGUGGAUACUAAACAACCUACUUCCUCA | 0.0286 ± 0.0079 |
| GCUCUGGAUACUAUCAACCUACUACCUCA | 1.78 ± 0.12 |
| GGAGUGAUACUAUACAACCUACUACCUCA | 1.77 ± 0.11 |
| CCUCUGGAUACCUAUACAACCUACUACCUCA | 1.18 ± 0.072 |
| GCUGACGAUACUAUACAACCUACUACCUCA | 1.84 ± 0.1 |
| GCUCUGGAUAGUAUUCAACCUACUACCUCA | 0.849 ± 0.044 |
| CCGCUGGAUACUAUACAACCUACUACCUCA | 1.88 ± 0.094 |
| CCUCUGGAUAAUAUACAACCUACUACCUCA | 2.06 ± 0.12 |
| CCUCUCGAUACUAUACAACCUACUACCACA | 2.21 ± 0.12 |
| GGUCCGGAUACUAUACAACCUACUACCUCA | 1.76 ± 0.11 |
| GCUCUCGAUACAAUACAACCUACUACCUCA | 2.07 ± 0.12 |
| GGAGAGGAAACUAUACAACGUACUACCUCA | 0.27 ± 0.037 |
| GCUCUGGAUACUAUUCAACCUACUACCUCA | 1.87 ± 0.11 |
| GCACUGGUUACUAUACAACCUACUACCUCA | 1.84 ± 0.11 |
| GCUCUCGAUACUAUUCAACCUACUACCUCA | 1.86 ± 0.11 |
| GCUCUGGAUACUAUACAACCUAUUACCUCA | 1.88 ± 0.13 |
| GCCUGGAUACUAUACAACCUACUACCUCA | 1.87 ± 0.11 |
| GCUCUGGGAUACUAUACAACCUACUACCUCA | 1.89 ± 0.096 |
| CCUCUGGAUACUAUUCAACCUACUAGCUCA | 1.37 ± 0.12 |
| GGACUGGAUACUAUACAACGUUCUACCUCA | 0.107 ± 0.014 |
| CCUUUGGAUACUAUACAACCUACUACCUCA | 2.3 ± 0.12 |
| GCUCUGGAUACUAUACAACCUACUAUCUCA | 2.32 ± 0.24 |
| GGUCUCGAUACUAAACAACCUACUACCUCA | 1.68 ± 0.12 |
| CCUCUGGAUACUAUACUACCUACUACCACA | 1.68 ± 0.12 |

| Sequence | pre-steady-state target cleavage rate |
| --- | --- |
| CCUCACCAUACUAUACAACCUACUACCUCA | 2.03 ± 0.12 |
| CCACUGGAUACUAUACAACCUACUACCUCA | 1.8 ± 0.11 |
| GGAGACCUAACUAUACAACCUACUACCAGA | 0.385 ± 0.062 |
| GGUCUGGAUAGUAUACAACCUACUACCUGA | 0.248 ± 0.041 |
| CCUUCUGGAUACUAUACAACCUACUACCUCA | 2.22 ± 0.12 |
| CCUCAGGAUACUAUACAACCUACUACCUCA | 1.98 ± 0.12 |
| GGAGACCAUACUAUACAACCUACUACCAUCA | 1.35 ± 0.087 |
| CCACUGGUUACUAUACAACCUACUACCUCA | 2.28 ± 0.14 |
| GGUCUGGAAACUAUUCAACCUACUACCUCA | 1.58 ± 0.096 |
| GGAGACCUAUGAUAUGUACCAACAACCUCA | < 0.0001 |
| CCUCUGGAAUACUAUACAACCUACUACCUCA | 2.19 ± 0.13 |
| GCUAUGGAUACUAUACAACCUACUACCUCA | 1.93 ± 0.092 |
| GGAGACCUAUGUAUACAACCUACUACUCA | 0.00349 ± 0.0019 |
| GCUCUGGAUACUAUACAACCUCUACCUCA | 0.00616 ± 0.003 |
| CCUCUGGAUACUAAACUACCUACUACCUCA | 1.24 ± 0.098 |
| CCUCUCGAUUCUAUACAACCUACUACCUCA | 2.25 ± 0.15 |
| CCUCUGGAUACUAUACAACCUACUACCUA | 1.52 ± 0.096 |
| GGUCUGGAUACUUAUCAACCUACUACCUCA | 0.863 ± 0.11 |
| GGAGUGGAUACUAUACAACCUACAACCUCA | 0.314 ± 0.037 |
| GGAGACCUUACUGUACAACCUACUACCUCA | 0.655 ± 0.077 |
| CCUCAGGAUACUAUACAACCUACUACCACA | 2.43 ± 0.17 |
| GGGCUGGAUACUAUACAACCUACUACCUCA | 1.9 ± 0.12 |
| GGUCACGAUACUAUACAACCUACUACCUCA | 1.89 ± 0.12 |
| GGAGACGAUACGUAUACAACCUACUACCUCA | 1.4 ± 0.13 |
| GGUCUCGAUACUAUACAACCUACUACCACA | 0.758 ± 0.064 |
